Screening results (PubChem BioAssay)
Shown is part of a subset that was picked to be rich in hits.
TDP1 cell CPT = growth inhibition of DT40 Tdp1-/-;hTDP1 cells with camptothecin (screen for TDP1 inhibitors) | Potency, µM (doses to about 46.2 µM), for inactives: at the highest dose activity change, negative = growth inhibition, actives largely listed as inhibitors | actives 12% (n = 420,000) | chicken DT40 Tdp1-/-;hTDP1 cells + 20 nM CPT, ATP luminescence, 48 h; note: potency is the fitted concentration of half-maximal effect; nearly all actives have a fitted effect of over 55% in size
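Chicken DT40 Tdp1-/- cells complemented with human TDP1, 400 cells/well, exposed to compounds plus 20 nM camptothecin for at least 48 h at 37 C; viability read as ATP content by CellTiter-Glo luminescence.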
HT1080NT lethal = kills 2HG-producing HT-1080-NT fibrosarcoma cells; actives 1.6% (n = 360,000); HT-1080-NT fibrosarcoma viability, CellTiter-Glo ATP luminescence, 48 h; Potency, µM (highest dose often 46.1 µM), for the others: at the top dose activity, negative = less viability, actives largely listed as cytotoxic;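 note: NT is the 2HG producing partner of a matched IDH1 knockdown line; potency is the fitted concentration of half-maximal effect; 0% = DMSO-treated cells and -100% = media-only wells without cells; nearly all actives have a fitted effect of over 55% in size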
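HT-1080-NT; 750 cells/well; 5% FBS RPMI; 48 h compound, 37 degrees C; CellTiter-Glo luminescence; curve fitting and curve-class assignment.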
IL1B secr inh = inflammasome signaling inhibition, IL-1 beta readout. THP-1 LPS/ATP IL-1B secretion, AlphaLISA, 16 h; active compounds read low. activity change, % at 57.5 µM. actives 4.7% (n = 360,000); in the data active = activity change below about -50%; inconclusive = mostly about -30% to -49%
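THP-1 cells pretreated 1 hr with compounds (up to 57.5 uM final), then stimulated with LPS (250 ng/mL final) plus ATP (1.25 mM final); secreted IL-1B measured by AlphaLISA after 16 hr, decreased signal indicating inhibition.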
12-LOX inh = blocks human arachidonate 12S-lipoxygenase; P18054; purified 12hLO, xylenol orange hydroperoxide absorbance; Potency, µM (highest dose often 108 µM), for the others: at the highest dose activity change, negative = inhibition, hits mostly inhibitors; actives 1.1% (n = 580,000); note: potency is the fitted concentration of half-maximal effect
Target sequence (P18054 whole entry, looked up): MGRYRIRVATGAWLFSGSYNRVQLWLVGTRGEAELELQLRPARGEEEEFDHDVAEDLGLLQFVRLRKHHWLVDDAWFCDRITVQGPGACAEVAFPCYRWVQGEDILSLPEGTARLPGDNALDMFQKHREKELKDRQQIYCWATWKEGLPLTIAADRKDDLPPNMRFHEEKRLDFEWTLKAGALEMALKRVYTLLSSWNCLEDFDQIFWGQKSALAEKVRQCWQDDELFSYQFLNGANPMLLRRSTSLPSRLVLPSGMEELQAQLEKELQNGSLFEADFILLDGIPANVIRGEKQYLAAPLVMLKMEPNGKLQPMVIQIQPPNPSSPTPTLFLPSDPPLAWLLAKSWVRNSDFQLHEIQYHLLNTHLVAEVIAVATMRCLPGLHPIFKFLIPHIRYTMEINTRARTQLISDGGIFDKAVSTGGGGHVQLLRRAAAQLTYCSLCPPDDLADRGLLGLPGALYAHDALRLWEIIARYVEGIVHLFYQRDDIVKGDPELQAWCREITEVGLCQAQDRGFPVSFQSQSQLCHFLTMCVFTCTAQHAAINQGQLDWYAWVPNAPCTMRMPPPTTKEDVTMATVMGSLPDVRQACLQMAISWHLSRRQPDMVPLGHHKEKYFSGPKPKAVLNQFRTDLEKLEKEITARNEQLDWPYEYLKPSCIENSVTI
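Purified human 12hLO at 150 nM in 25 mM Hepes, 0.01% Triton X-100, pH 7.0, preincubated 15 min at room temperature with compound. Reaction started with 40 uM arachidonic acid, 30 min at room temperature. Hydroperoxide measured by Fe-xylenol orange, 573/405 nm absorbance ratio.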
HT1080 IDH1KD tx = HT-1080 IDH1 knockdown cell toxicity (counter line); actives 2% (n = 360,000); AID 686971; HT-1080 IDH1 knockdown viability, ATP luminescence, 48 h; Potency, µM (doses to about 46.1 µM), for inactives: at the highest dose activity, negative = toxicity, hits mostly cytotoxic;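 note: potency is the fitted concentration of half-maximal effect; 0% = DMSO wells and -100% = cell-free medium wells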
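Luminescent ATP read-out (CellTiter-Glo, 10 min at room temperature) after 48 h compound exposure at 37 °C gave viability of IDH1-knockdown HT-1080 cells. Activity was normalised to DMSO and cell-free wells, then fitted as concentration-response curves.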
TDP1 cell noCPT = qHTS for Inhibitors of human tyrosyl-DNA phosphodiesterase 1 (TDP1): qHTS in cells in absence of CPT; DT40 Tdp1-/- hTDP1 cells, no CPT, ATP luminescence, 48 h; Potency, µM (series often up to 46.2 µM), for inactives: top-dose activity change, negative = growth inhibition, actives largely listed as inhibitors; actives 15% (n = 420,000); note: potency is the fitted concentration of half-maximal effect; nearly all actives have a fitted effect of over 55% in size
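Readout: luminescence from CellTiter-Glo after 30 min in the dark at RT. Cells: DT40 Tdp1-/- with stable hTDP1, 400/well. Exposure: compounds alone, ≥48 hr, 37 °C.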
Active calls of the source: *; i = inactive; ? = inconclusive; / = not tested or not shown; [ ] = remark or other dose. Unless noted, calls come from the whole dose curve; as a rule, active = well fitted curve in the direction sought with a large enough effect; inconclusive = small, poorly fitted or top-dose-only effect, or another doubt; inactive = no such curve, though single readings can be large; an effect the other way counts as inactive or inconclusive. Unless noted, % is set by controls: 0 for no effect and ±100 for the full control effect.

SMILES	TDP1 cell CPT	HT1080NT lethal	IL1B secr inh	12-LOX inh	HT1080 IDH1KD tx	TDP1 cell noCPT
O=C(/C=C/c1ccc(S(=O)(=O)N2CCOCC2)cc1)NC(=S)Nc1ccc(Cl)cc1Cl	?	-21%	-90*	-18%	-13%	?
Cc1ccc(C)c(S(=O)(=O)N2CCN(CC(=O)NC(=O)NC(C)(C)C)CC2)c1	/	/	/	-14%	/	/
COC(=O)/C(C#N)=C\c1c(OC)[nH]c2ccccc12	?	-6%	6	?	-22%	9.2µM*
COc1ccc(-c2cc(-c3nnc(COC(=O)c4ccc(O)cc4)o3)c3ccccc3n2)cc1OC	?	?	?	9%	?	10µM*
COc1ccc(NC(=S)NC(NC(=O)c2cccc3ccccc23)C(Cl)(Cl)Cl)c([N+](=O)[O-])c1 (stereo not drawn)	?	-22%	-56*	6%	1%	?
COc1ccc(-c2ccc3nnc(CNC(=O)c4ccoc4)n3n2)cc1	/	/	/	27%	/	/
Cc1ccc(OCC(=O)Nc2ccc3c(c2)nc(CCNC(=O)c2ccco2)n3C)cc1	?	/	/	0%	/	?
Cc1ccc(-c2csc3nc[nH]c(=S)c23)cc1C	7.3µM*	?	-16	28µM*	21µM*	21µM*
Cc1ccc2c(C(=O)O)cc(-c3cccnc3)nc2c1C	/	/	/	11%	/	/
COc1ccc(NC(=O)Cn2nc(N3CCCCC3)c3ccccc3c2=O)cc1	/	/	/	1%	/	/
Cc1ccc(-c2nc(-c3cc4cccc(OCc5ccc(F)cc5)c4oc3=O)no2)cc1	?	/	/	-10%	/	18µM*
CCOc1ccc(S(=O)(=O)N2CCN(C(=O)c3cccn3C)CC2)cc1	?	5%	-3	17%	5%	15µM*
Cc1ccc(C(=O)Oc2cccc(Cl)c2)cc1	/	/	/	8%	/	/
O=c1[nH]c(Sc2ccc([N+](=O)[O-])cc2[N+](=O)[O-])nc2ccccc12	3.3µM*	-15%	-23	?	?	13µM*
CCOc1ccc(CC(=O)N2CCN(c3cc(-c4cccs4)[nH]n3)CC2)cc1OCC	/	/	/	33%	/	/
Cn1c(=O)c2c(SCc3ccccn3)nc(CC(C)(C)C)nc2n(C)c1=O	21µM*	4%	44	-8%	8%	21µM*
COC(=O)c1cc(O)cc(OC)c1Oc1cc(C)cc(O)c1C(=O)O	1.2µM*	23µM*	?	?	?	1µM*
COc1ccc(/C=C/c2nc3ccccc3s2)c(OC)c1OC	/	/	/	-46%	/	/
COc1cccc(C(=O)Nc2ccc(NC(=O)c3ccc(C(C)(C)C)cc3)cc2)c1	16µM*	/	/	-2%	/	10µM*
Cc1ccc(NC(=O)CSc2ccc3c(c2)OCCO3)c(O)c1	18µM*	8%	0	0%	-4%	?
N#Cc1ccc(C(=O)N2CCOC[C@H](Oc3cnccn3)C2)cc1	/	/	/	26%[176 µM]	/	/
COC(=O)c1c(NC(=O)c2ccoc2C)sc(C)c1C	-10%	4%	18	i	4%	-4%
CCn1ccnc1CN(C)C(=O)c1cc(-c2cnc(N)nc2)nc2c(C)cccc12	/	/	/	50%	/	/
CC(C)c1cnc(C2CCN(C(=O)OC(C)(C)C)CC2)[nH]1	/	/	/	2%[12.5 µM]	/	/
CCOc1ccc(CCN2C(=O)C(=O)N([C@@H](Cc3ccc(O)cc3)CN3CCC[C@@H]3CN3C(=O)C(=O)NC[C@@H]3Cc3ccccc3)C[C@@H]2Cc2ccccc2)cc1	?	?	?	-5%	?	?
SMILES	TDP1 cell CPT	HT1080NT lethal	IL1B secr inh	12-LOX inh	HT1080 IDH1KD tx	TDP1 cell noCPT
CN=c1scc(-c2ccccc2)n1/N=C/c1ccsc1	/	/	/	2%	/	/
CC(=O)c1ccc(N2CCN(C(=O)C3CCN(S(=O)(=O)c4ccc5c(c4)CC(C)N5C(C)=O)CC3)CC2)cc1 (stereo not drawn)	18µM*	0%	-8	-5%	-4%	?
Cc1cc(C)cc(Nc2cc(C(=O)NCCCOC(C)C)c3ccccc3n2)c1	/	/	/	15%	/	/
Nc1nc2ccc(S(=O)(=O)N3CCCCC3)cc2s1	8.2µM*	0%	-106*	?	1%	9.2µM*
O=C(NCCc1ccccc1)Nc1ccc2c(c1)OCO2	-14%	3%	6	-27%	4%	-27%
O=C1NC(c2ccc3ccccc3c2)Nc2ccccc21 (stereo not drawn)	16µM*	?	51	47%	?	6.5µM*
COc1ccc(-c2nc(CC3CCN(C(=O)c4n[nH]c(=O)c5ccccc45)C3)no2)cc1 (stereo not drawn)	/	/	/	53%	/	/
O=C(NC1CCCC1)C(c1ccco1)N(C(=O)c1ccco1)c1ccccc1 (stereo not drawn)	2%	-2%	-6	-13%	-11%	15µM*
CC(C)CNC(=O)COC(=O)c1ccc(Cl)c(S(=O)(=O)N2CCc3ccccc32)c1	-3%	6%	25	-7%	-9%	-5%
CCN(CCCNC(=O)c1cc(Nc2ccc(OC)cc2OC)nc2ccccc12)c1cccc(C)c1	21µM*	/	/	?	/	15µM*
CCN(CC(=O)NC(C)C)C(=O)c1ccc(S(=O)(=O)N(C)c2ccccc2OC)cc1	?	8%	11	0%	-13%	15µM*
Cc1nnc(N2CCCC(C(=O)NCc3ccccc3)C2)c2nn(-c3ccccc3)c(C)c12 (stereo not drawn)	-8%	/	/	-13%	/	-20%
Cc1ccc([C@H]2C[C@@H](O)[C@H](n3cc(-c4ccc(F)cc4)nn3)CN2C(=O)c2cccs2)cc1	?	?	-19	-5%	?	15µM*
CCOC(=O)C(=CNc1cc(C)ccc1[N+](=O)[O-])C(=O)OCC	?	22%	-13	-22%	14%	?
COCCn1nnnc1C(c1ccccn1)N1CCN(c2cc(Cl)ccc2C)CC1 (stereo not drawn)	?	0%	-2	0%[57.4 µM]	-8%	?
Nn1cnc2c(c1=O)C1(CCCCC1)Cc1ccccc1-2	9.2µM*	-10%	0	-12%	-10%	8.2µM*
CCN(C(=O)COC(=O)CCCc1nc2ccccc2s1)c1c(N)n(Cc2ccccc2)c(=O)[nH]c1=O	?	0%	8	10%	0%	?
O=c1[nH]c(=S)[nH]cc1Oc1ccc(Br)cc1Br	-14%	3%	17	11µM*	-1%	-4%
O=C1NC(C(=O)NCCCc2ccccc2)Cn2cccc21 (stereo not drawn)	/	/	/	6%	/	/
COc1cccc(N2C(=O)CCC2(C)C(=O)NC2CCCC2)c1 (stereo not drawn)	/	/	/	17%	/	/
